{"source": "PubChem BioAssay AID1445", "about": "(SRMLSC, 2008)", "note": "Among all 220,000 compounds or so, about 910 (0.41%) were called active. Shown is part of a subset that was picked to be rich in actives. Potency and affinity values are given separately. Unmarked numbers belong to inactive results.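 How the source made its calls: active means primary inhibition above the hit cutoff, then over 50% inhibition at one or more dose response concentrations (cut at about 23% in these data, passing the limit was not always enough); inconclusive means conflicting primary data, or primary hits not chosen for dose response; inactive means low primary inhibition, or under 50% at every dose.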 Where a SMILES comes first, the peptide text is derived from it. The star is where a group is joined. Boc = CC(C)(C)OC(=O)*", "data": [{"target": "Aminopeptidase N (Plasmodium falciparum (isolate 3D7)) (UniProt O96935)", "sequence (O96935 whole entry, looked up)": "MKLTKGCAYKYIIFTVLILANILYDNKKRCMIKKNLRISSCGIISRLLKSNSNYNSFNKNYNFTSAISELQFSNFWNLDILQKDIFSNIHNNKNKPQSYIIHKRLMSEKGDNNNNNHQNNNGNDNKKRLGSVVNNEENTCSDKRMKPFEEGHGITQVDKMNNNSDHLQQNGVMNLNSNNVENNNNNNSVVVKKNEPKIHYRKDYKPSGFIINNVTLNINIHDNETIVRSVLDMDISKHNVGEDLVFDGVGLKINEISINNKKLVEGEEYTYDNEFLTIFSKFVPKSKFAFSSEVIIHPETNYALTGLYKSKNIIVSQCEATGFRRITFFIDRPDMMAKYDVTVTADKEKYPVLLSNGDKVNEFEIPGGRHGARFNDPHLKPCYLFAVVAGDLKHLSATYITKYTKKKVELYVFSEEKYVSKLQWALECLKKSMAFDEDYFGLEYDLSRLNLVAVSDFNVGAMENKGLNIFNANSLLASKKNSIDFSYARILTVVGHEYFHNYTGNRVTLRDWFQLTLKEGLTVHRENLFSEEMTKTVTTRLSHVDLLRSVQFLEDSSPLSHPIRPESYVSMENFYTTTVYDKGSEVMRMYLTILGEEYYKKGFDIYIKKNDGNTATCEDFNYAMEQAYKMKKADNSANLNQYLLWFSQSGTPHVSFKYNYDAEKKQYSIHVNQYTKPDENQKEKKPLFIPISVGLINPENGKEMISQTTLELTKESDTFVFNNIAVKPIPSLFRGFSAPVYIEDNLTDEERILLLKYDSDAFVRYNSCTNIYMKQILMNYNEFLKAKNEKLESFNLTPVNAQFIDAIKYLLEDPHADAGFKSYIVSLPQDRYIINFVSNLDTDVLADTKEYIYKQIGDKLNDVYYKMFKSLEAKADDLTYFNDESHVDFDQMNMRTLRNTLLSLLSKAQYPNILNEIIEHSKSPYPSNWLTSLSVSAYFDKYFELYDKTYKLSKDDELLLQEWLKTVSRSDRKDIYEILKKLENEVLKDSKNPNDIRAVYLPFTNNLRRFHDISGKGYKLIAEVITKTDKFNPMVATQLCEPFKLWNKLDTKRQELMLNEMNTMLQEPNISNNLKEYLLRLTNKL", "test": "malaria alanyl aminopeptidase activity blockers – biochemical, fluorogenic H-Leu-NHMec substrate, 1536-well (AID 1445);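 further: plate controls were DMSO full reaction for no effect and no enzyme background for full effect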", "details": "recombinant M1AAP, H-Leu-NHMec fluorogenic kinetic assay; at 30 µM, active compounds read high unless noted", "values": [{"smiles": "Cc1cccc(C)c1NC(=O)CN1C(=O)S/C(=C\\c2cccn2-c2cccc(C(=O)O)c2)C1=O", "inhibition": "8.9%"}, {"smiles": "O=C(O)CC(c1ccc(Cl)cc1)n1cccc1", "note": "(stereo not given)", "inhibition": "8.45%"}, {"smiles": "NS(=O)(=O)c1ccc(CCNC(=O)CN2CCCCC2)cc1", "inhibition": "-1.82%"}, {"smiles": "CCOC(=O)CCCCC(=O)c1[nH]c(=O)[nH]c1CSc1nc2ccccc2[nH]1", "inhibition": "8.8%"}, {"smiles": "Cc1cc(=O)oc2c(N)c(O)ccc12", "inhibition": "8.69%"}, {"smiles": "O=C(NCCCc1ccccc1)c1ccncc1", "inhibition": "-1.01%"}, {"smiles": "CCNc1nc(Cl)nc(-c2cn(-c3ccccc3)c3ccccc23)n1", "inhibition": "-7.96%"}, {"smiles": "Nc1c(N(CCO)C(=O)C2CCCCC2)c(=O)[nH]c(=O)n1Cc1ccccc1", "inhibition": "3.34%"}, {"smiles": "Cn1c(=O)c(C(=O)COc2ccc(F)cc2Cl)c(N)n(Cc2ccccc2)c1=O", "inhibition": "6.9%"}, {"smiles": "CCc1c(C)c2cc(Cl)c(O)c(CN(C)C)c2oc1=O", "inhibition": "-5.92%"}, {"smiles": "Nc1nonc1C(=O)N/N=C/c1ccc(-c2cccc([N+](=O)[O-])c2)o1", "inhibition": "7.55%"}, {"smiles": "CC1(C)COC(c2coc3ccccc3c2=O)OC1", "inhibition": "2.08%"}, {"smiles": "Cc1ccccc1NC(=O)c1ccccc1O", "inhibition": "12.9%"}, {"smiles": "COc1ccc2nc(SCc3ccccc3C)nc(C)c2c1", "inhibition": "2.23%"}, {"smiles": "COc1ccc(NC(=O)CSc2ncn[nH]2)c([N+](=O)[O-])c1", "inhibition": "-0.25%"}, {"smiles": "Cc1c(C)c2ccc(Oc3ccc([N+](=O)[O-])cc3C(F)(F)F)c(C)c2oc1=O", "inhibition": "6.61%"}, {"smiles": "COc1cccc(C(=O)Nc2cc(C(=O)NCCc3ccccc3)ccc2Cl)c1", "inhibition": "24.9% (active)"}, {"smiles": "CCCOc1nc2c(c(=O)n(C)c(=O)n2C)n1CCC", "inhibition": "24.2% (active)"}, {"smiles": "CCCCc1[nH]c(=O)c(C#N)c2c1CSC(C)(C)C2", "inhibition": "23.7% (active)"}, {"smiles": "O=C(CSc1nc(O)cc(=O)[nH]1)N1c2ccccc2Sc2ccccc21", "inhibition": "18.4%"}, {"smiles": "COc1ccc(C2CC(c3c(-c4ccccc4)c4cc(Cl)ccc4[nH]c3=O)=NN2S(C)(=O)=O)cc1OC", "note": "(stereo not given)", "inhibition": "13.3%"}, {"smiles": "COCCCn1c(=N)c(C(=O)NCc2ccc3c(c2)OCO3)cc2c(=O)n3ccccc3nc21", "inhibition": "4.69%"}, {"smiles": "Cc1ccc(S(=O)(=O)N2CCCCC2)cc1NC(=O)CSc1nnc(N)s1", "inhibition": "11.9%"}, {"smiles": "CCc1ccc(S(=O)(=O)NCc2csc(C)n2)s1", "inhibition": "9.49%"}, {"smiles": "Cc1cc2cc(C#N)c(NCCNC(=S)NCCCN3CCOCC3)nc2cc1C", "inhibition": "11%"}, {"smiles": "CC(=O)c1cccc(NC(=O)C2CC(=O)N(c3cccc(C)c3C)C2)c1", "note": "(stereo not given)", "inhibition": "-2.91%"}, {"smiles": "Cc1ccc(CN2C(=O)N/C(=C\\c3cccn3-c3cccc(C(=O)O)c3)C2=O)cc1", "inhibition": "11.9%"}, {"smiles": "Cc1nc2ccccc2c2oc(C(=O)NC3CC3)cc12", "inhibition": "1.86%"}, {"smiles": "C=CCc1cccc2cc(C(=O)NNC(=O)c3ccncc3)c(=O)oc12", "inhibition": "20.9%"}, {"smiles": "O=C(O)CC1S/C(=N\\N=C2CCCCCCC2)N(c2ccccc2)C1=O", "note": "(stereo not given)", "inhibition": "7.68%"}, {"smiles": "O=C1CN2C(=Nc3ccc(Cl)cc3C2c2ccccc2)CN1", "note": "(stereo not given)", "inhibition": "27.9% (active)"}, {"smiles": "CCOc1ccc2ncc(S(=O)(=O)c3ccccc3)c(N3CCN(c4ccc(OC)cc4)CC3)c2c1", "inhibition": "3.98%"}, {"smiles": "O=C(c1ccco1)N1N=C(c2ccc(Br)cc2)CC1(O)C(F)(F)F", "note": "(stereo not given)", "inhibition": "-1.14%"}, {"smiles": "COc1ccc(C(=O)CSc2cc(C)nc(SCC(=O)c3ccc(C)cc3)n2)cc1", "inhibition": "12.2%"}, {"smiles": "COc1cccc(C(C(=O)NC2CCCC2)N(C(=O)c2ccco2)C2CC2)c1OC", "note": "(stereo not given)", "inhibition": "11%"}, {"smiles": "CC(=O)N(c1ccc2oc(=O)sc2c1)S(=O)(=O)c1cccs1", "inhibition": "21.6%"}, {"smiles": "O=C(Nc1ccccc1C(=O)NC(Cc1c[nH]c2ccccc12)C(=O)O)c1ccco1", "note": "(stereo not given)", "inhibition": "7.54%"}, {"smiles": "COc1cc(C=O)ccc1OS(=O)(=O)c1ccc(NC(C)=O)cc1", "inhibition": "7.57%"}, {"smiles": "CC(=O)NS(=O)(=O)c1ccc(N=c2ssc3c2-c2cc(C)c(C)cc2NC3(C)C)cc1", "inhibition": "13.3%"}, {"smiles": "Cc1ccc(OCc2nc(-c3ccccn3)n[nH]2)cc1", "inhibition": "-24.5%"}, {"smiles": "Cn1c(=O)c2c(nc(NCc3ccccc3)n2CC(=O)NCc2ccccc2)n(C)c1=O", "inhibition": "-6.75%"}, {"smiles": "CC(=O)NC1CCN(CC(=O)Nc2cccc([N+](=O)[O-])c2)CC1", "inhibition": "1.46%"}, {"smiles": "O=[N+]([O-])c1ccc(-c2ccc(/C=N/O)o2)cc1", "inhibition": "2.25%"}, {"smiles": "O=C1c2ccccc2NC2(CCCC2)N1NS(=O)(=O)c1ccccc1", "inhibition": "7.28%"}, {"smiles": "N#C/C(=C\\c1ccc(O)cc1)c1nc2ccccc2o1", "inhibition": "7.39%"}, {"smiles": "Cc1ccc(S(=O)(=O)Nc2nc3ccccc3nc2NCc2ccco2)cc1C", "inhibition": "25.4% (active)"}, {"smiles": "O=C(CCc1ccccc1)N/N=C/c1cc(Br)ccc1O", "inhibition": "16.7%"}, {"smiles": "COc1cc([N+](=O)[O-])ccc1-c1ccc(/C=N/NC(N)=O)o1", "inhibition": "0.13%"}, {"smiles": "COc1cccc(OC)c1C(=O)N1CCN(c2c(Cc3ccccc3)c(C)nc3ncnn23)CC1", "inhibition": "7.55%"}, {"smiles": "O=C1c2ccccc2C(=O)N1Cc1nc2ccccc2o1", "inhibition": "13%"}, {"smiles": "O=C(O)c1ccccc1-c1nc2ccccc2[nH]1", "inhibition": "0.23%"}, {"smiles": "COc1ccc(-c2nc(C#N)c(NCCCN3CCOCC3)o2)cc1", "inhibition": "27.7% (active)"}, {"smiles": "O=C(NNC(=O)c1cc(-c2ccccc2)nc2ccccc12)Nc1cccc(Cl)c1", "inhibition": "6.82%"}, {"smiles": "O=C(CNC(=O)c1ccccc1Br)N/N=C/c1ccccc1O", "inhibition": "-1.99%"}, {"smiles": "O=C(O)Cc1sc(-c2cccnc2)nc1-c1ccc(Br)cc1", "inhibition": "9.14%"}, {"smiles": "Clc1ccc(-c2nn3cnnc3s2)c(Cl)c1", "inhibition": "0.7%"}, {"smiles": "N=c1c2c3c(sc2nc2n1CCC2)CCCC3", "inhibition": "7.32%"}, {"smiles": "CN(CC(=O)Nc1cccc2ccccc12)C(=O)/C=C/c1cccs1", "inhibition": "16.9%"}, {"smiles": "CCOC(=O)c1ccc(NC(=O)CSc2nccn2C)cc1", "inhibition": "13.7%"}, {"smiles": "Nc1cc(N)nc(SCc2cccnc2)n1", "inhibition": "-6.1%"}, {"smiles": "Cc1ccc(S(=O)(=O)Nc2nc3ccccc3nc2NCc2ccco2)cc1", "inhibition": "10.1%"}, {"smiles": "CCn1cnc2c1c(=O)n(CC(=O)Nc1cc(C)on1)c(=O)n2Cc1ccccc1", "inhibition": "-3%"}, {"smiles": "CC1(C)CC(=O)C(/C=N/n2c(C(F)(F)F)nc3ccccc3c2=O)=C(O)C1", "inhibition": "27.5% (active)"}, {"smiles": "CCOC(=O)Cc1csc(NS(=O)(=O)c2ccc3c4c(cccc24)C(=O)N3CC)n1", "inhibition": "23.4% (active)"}, {"smiles": "COc1cc(/C=N/Nc2nc(Nc3ccc(C)cc3)nc(-n3nc(C)cc3C)n2)cc(OC)c1OC", "inhibition": "0.21%"}, {"smiles": "Fc1ccccc1-c1nc2nc3ccccc3nc2n1CC1CCCO1", "note": "(stereo not given)", "inhibition": "14.5%"}, {"smiles": "N#Cc1cn(CC(=O)N2CCCc3ccccc32)c2ccccc12", "inhibition": "9.27%"}, {"smiles": "CC(=O)c1cccc(-n2nnnc2SCC(=O)Nc2cccc(NC(=O)c3ccco3)c2)c1", "inhibition": "8.36%"}, {"smiles": "Cc1ccc2nc(NC(=O)CSc3nncc(=O)n3N)sc2c1", "inhibition": "-3.78%"}, {"smiles": "O=C(O)Cc1ccc(-c2ccccc2-c2ccccc2)cc1", "inhibition": "6.14%"}, {"smiles": "COc1cc(/C=C2\\SC(=N)N(c3ccc4c(c3)OCO4)C2=O)cc(OC)c1O", "inhibition": "5.15%"}, {"smiles": "CCN1CCN(CCCNC(=O)c2cn(CCOC)c(=O)c3c2c2ccccc2n3C)CC1", "inhibition": "17.7%"}, {"smiles": "COc1cc(O)c(C(CC(=O)N2CCN(c3ccccc3)CC2)c2ccc(N(C)C)cc2)c(OC)c1", "note": "(stereo not given)", "inhibition": "0.72%"}, {"smiles": "Nc1nnc(CC(=O)N/N=C/c2ccc([N+](=O)[O-])cc2)s1", "inhibition": "9.02%"}, {"smiles": "COC(=O)CC(N)c1ccc(Br)cc1", "note": "(stereo not given)", "inhibition": "3.11%"}, {"smiles": "N=c1c(C(=O)NCc2ccco2)cc2c(=O)n3ccccc3nc2n1CCc1ccccc1", "inhibition": "9.03%"}, {"smiles": "CCc1cc2ccc(C)cc2nc1SCC(=O)Nc1cc(OC)c(OC)cc1C(=O)O", "inhibition": "17.6%"}, {"smiles": "COC(=O)c1cn(NC(=O)Cc2ccccc2OC)c(=O)c2ccccc12", "inhibition": "3.77%"}, {"smiles": "O=CN1N=C(c2ccccc2)CC1c1ccccc1[N+](=O)[O-]", "note": "(stereo not given)", "inhibition": "0.38%"}, {"smiles": "COC(=O)C(Cc1ccccc1)NC(=O)C(CC(C)C)NC(=O)OC(C)(C)C", "note": "(stereo not drawn) (Boc-Leu-Phe-OMe; configuration not given here)", "inhibition": "-2.73%"}, {"smiles": "CC(C)(C)NC(=O)CN(Cc1ccc2c(c1)OCO2)C(=O)CCC(=O)Nc1nccs1", "inhibition": "3.84%"}, {"smiles": "CCOC(=O)N1CCN(C(=O)C(=O)NNC(=O)COc2ccc(Cl)c(C)c2)CC1", "inhibition": "3.22%"}, {"smiles": "O=C(Nc1cnc2sc3c(n2c1=O)CCCC3)c1ccc(F)cc1", "inhibition": "23.9% (active)"}, {"smiles": "CC(NC(=O)c1ccccc1Cl)C(=O)O", "note": "(stereo not given)", "inhibition": "-7.3%"}, {"smiles": "COc1ccccc1N(C)S(=O)(=O)c1ccc(C(=O)OCC(=O)NCc2ccco2)cc1", "inhibition": "-0.82%"}, {"smiles": "NS(=O)(=O)c1ccc(CCNC(=O)c2ccc(S(=O)(=O)N3CCCCC3)cc2)cc1", "inhibition": "15.2%"}, {"smiles": "O=C1NC(=S)N/C1=C/c1cc([N+](=O)[O-])ccc1O", "inhibition": "27.2% (active)"}, {"smiles": "O=C(Cn1cnc([N+](=O)[O-])n1)N/N=C/c1ccccc1O", "inhibition": "0.91%"}, {"smiles": "CCCn1c2c(c(O)c(C(=O)Nc3ncccc3O)c1=O)CCCC2", "inhibition": "25.1% (active)"}, {"smiles": "O=C(COc1cccc2cccnc12)N/N=C/c1ccccc1O", "inhibition": "-2.77%"}]}]}
